This is an account of results in PubChem BioAssay AID2685 (National Center for Advancing Translational Sciences (NCATS), 2010).

Out of some 320,000 compounds screened, about 2,100 (0.66%) were called active. Not shown: some 53% with an inconclusive outcome. Calls come from the whole dose curve; as a rule, active = well fitted inhibition curve with a large enough effect in the signal ratio, with a control signal flat (not every such curve was filed as active); inconclusive = small, poorly fitted or top-dose-only effect, or effect the other way, or a change in a side signal; inactive = flat fitted curve, though single readings scatter; the % refers to the signal ratio. The entries come from a sample that favours actives as a whole.
Potency is the fitted concentration of half-maximal effect.

This test can be described thus: qHTS Assay for Lipid Storage Modulators in Drosophila S3 Cells.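 For cell number change: cells counted by Cell Tracker Red CMTPX staining in the red channel.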 For lipid storage change, negative = inhibition: % is set by controls: 0 for no effect and ±100 for the full control effect. The settings on record: BODIPY lipid droplet fluorescence, 18-24 h, cells fed with added oleic acid; cell number change: measured here: cell count max response; series mostly up to 46.1 µM; lipid storage change, negative = inhibition: at the top concentration. A digest of the protocol:
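Laser-scanning cytometry quantifies lipid droplet accumulation (500–530 nm total intensity; droplet/cell object ratio) in oleic acid-fed (400 uM added) Drosophila S3 cells treated with a concentration series. 20 uM Triacsin C defined 100% inhibition.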
For orientation: qHTS replaces the single test concentration by a dilution series.
For `CC(=O)c1c(C)[nH]c(C(=O)Nc2nc(C)cs2)c1C`, the “lipid storage change, negative = inhibition” value was -4.83% (inactive) and the cell number change turned out to be -7.81%.
Take `CCOC(=O)CSc1nc(C)cc(C)n1`: the Potency is 23.1 µM (active) and the cell number change was 4.86%.
As to `CCCCOC(=O)C1C2C=CC3(CN(CCc4ccccc4)C(=O)C13)O2` (configuration not stated), the “lipid storage change, negative = inhibition” value is 9.44% (inactive) and the cell number change was -8.47%.
Taken in the same sequence, the figures for `COc1ccc(S(=O)(=O)N2CCN(c3ccccn3)CC2)c(OC)c1` were -23.1% (inactive) and -13%.
Consider `C/C(CC(=O)NC12CC3CC(CC(C3)C1)C2)=N\NC(=O)c1cnccn1`, for which the “lipid storage change, negative = inhibition” value is -2.28% (inactive) and the cell number change is 1.39%.
Take `COc1ccccc1C1NC(=O)NC(C)=C1C(=O)OCc1ccccc1` (configuration not stated): the “lipid storage change, negative = inhibition” value is 7.18% (inactive) and the cell number change was 8.03%.
On to `Cc1nc2ccccc2nc(C)c1=NO`, for which the “lipid storage change, negative = inhibition” value is 8.33% (inactive) and the cell number change was found to be 8.5%.
In the case of `COc1ccccc1CNC(=O)N1CCN(S(=O)(=O)c2ccc(Cl)cc2)CC1`, the Potency is 0.13 µM (active) and the cell number change was 1.35%.
Regarding `O=C(Nc1ccncc1)c1sc2ccccc2c1Cl`, the call was inactive and the cell number change was 17.8%.
With `CCc1ccc(OCCNC(=O)c2ccc(S(=O)(=O)N(C)C)cc2)cc1`, the molecule was classed as inactive and the cell number change turned out to be -5.09%.
For the molecule `O=C(O)CCC(=O)OCC1CCCO1` (configuration not stated), the Potency was 23.1 µM (active) and the cell number change was -20.4%.
In the case of `O=C(CSc1ncnc2ccccc12)Nc1ccc2c(c1)OCCO2`, the “lipid storage change, negative = inhibition” value was 24.4% (inactive).
For the molecule `Cc1ccccc1NC(=S)C1=C(O)c2sccc2N(C)S1(=O)=O`, the molecule was classed as inactive.
Take `CCCCNC(=O)COC(=O)c1c2c(nc3ccccc13)CCC2`: the Potency is 7.31 µM (active) and the cell number change was 1.26%.
Turning to `O=C(CNS(=O)(=O)c1cccc2nonc12)NCc1ccc(F)cc1`, the molecule was called inactive.
On to `CC(=O)N1CC(C)Sc2ccc(S(=O)(=O)NCc3ccc(Cl)cc3)cc21` (configuration not stated), for which the “lipid storage change, negative = inhibition” value is 20.2% (inactive) and the cell number change worked out at 17.6%.
On to `Cc1nnc(NC(=O)Cn2nc(C)c3ccccc3c2=O)s1`, for which the “lipid storage change, negative = inhibition” value was 3.77% (inactive) and the cell number change is 9.11%.
For `O=C1CCCC(=O)N1c1ccc(N2CCN(c3ccc([N+](=O)[O-])cc3)CC2)c([N+](=O)[O-])c1`, the Potency was 20.6 µM (active) and the cell number change was -26.2%.
`Cc1ccc(NC(=O)CCSCCC(=O)Nc2ccc(C)c(C)c2)cc1C`: the “lipid storage change, negative = inhibition” value was 1.97% (inactive) and the cell number change came out at -13.5%.
Take `Cc1cccn2c(=O)c3cc(C(=O)NCCCN4CCOCC4)n(C)c3nc12`: the “lipid storage change, negative = inhibition” value was 21.1% (inactive).
With `O=C(CCCO)c1ccc2c(c1)OCCO2`, the Potency is 18.4 µM (active) and the cell number change is -5.61%.
As for `CS(=O)(=O)c1ccc2nc(NC(=O)Nc3cccc(Cl)c3)sc2c1`, the Potency is 16.4 µM (active) and the cell number change is 10.2%.
On to `COc1ccc(C2CC(O)(c3ccccc3)Oc3cc(OC)cc(OC)c32)cc1` (configuration not stated), for which the “lipid storage change, negative = inhibition” value is -17.8% (inactive) and the cell number change came out at -14.8%.
As to `CCOC(=O)C(=NCCCN(C)C)NNc1ccc(Br)cc1`, the “lipid storage change, negative = inhibition” value is 10.6% (inactive) and the cell number change turned out to be 23.2%.
On to `O=C(O)C(CCCCN1C(=O)c2ccccc2C1=O)N1C(=O)c2ccccc2C1=O` (configuration not stated), for which the Potency is 29.1 µM (active) and the cell number change is -7.36%.
As for `Cc1cccc(NC(=O)CN2C(=O)N/C(=C\c3ccc(-c4cccc(C(=O)O)c4)o3)C2=O)c1`, the “lipid storage change, negative = inhibition” value is 0.48% (inactive) and the cell number change was -0.725%.
On to `Nc1nc(SCC(=O)Nc2cccnc2Cl)n[nH]1`, for which the outcome was inactive.
In the case of `O=C(COC(=O)c1ccccn1)Nc1ccccc1Cl`, the “lipid storage change, negative = inhibition” value was -3.35% (inactive) and the cell number change was -8.3%.
In the case of `Cc1cccc(C)c1NC(=S)NN1CCN(C)CC1`, the Potency was 23.1 µM (active) and the cell number change turned out to be -31.3%.
Regarding `COc1ccc(/C=c2/sc3n(c2=O)C(c2ccccc2OC)C2=C(N=3)c3ccccc3CC2)cc1O` (configuration not stated), the “lipid storage change, negative = inhibition” value is 15.6% (inactive) and the cell number change was -22.9%.
`COc1ccc(S(=O)(=O)N(C)c2ccc(C(=O)N3CCOCC3)cc2)cc1OC`: the molecule was classed as inactive.
Consider `CC(=O)C1=C(O)C(=O)N(CCc2c[nH]c3ccccc23)C1c1ccccc1` (configuration not stated), for which the “lipid storage change, negative = inhibition” value is 27.1% (inactive) and the cell number change is 3.29%.
Consider `COc1ccc(S(=O)(=O)NC2CCCC2)cc1Cl`, for which the “lipid storage change, negative = inhibition” value is -23% (inactive).
As for `COc1ccc([C@H]2CC(=O)C=C(c3ccc4c(c3)OCO4)C2)cc1`, the “lipid storage change, negative = inhibition” value was -9.07% (inactive) and the cell number change was 2.65%.
For the molecule `CC(C)COc1ccc(CSCCNC(=S)Nc2ccccc2)cc1`, the call was inactive.
The same measure, in the same setting: in the case of `O=C(CCOc1ccccc1)Nc1ccnn1C1CCN(C(=O)CCC(F)(F)F)CC1` it was “inactive”.
Turning to `COCCn1c(=O)[nH]c2cc(C(=O)NCCN3CCN(c4ccccc4F)CC3)ccc2c1=O`, the “lipid storage change, negative = inhibition” value was -1.14% (inactive) and the cell number change came to -8.35%.
On to `COCC(C)n1c(C)cc(C(=O)COC(=O)CN=C2NS(=O)(=O)c3ccccc32)c1C` (configuration not stated), for which the “lipid storage change, negative = inhibition” value is -7.81% (inactive) and the cell number change was 10.7%.
`CC1=N/C(=C/c2cccnc2)C(=O)O1`: the “lipid storage change, negative = inhibition” value is 0.341% (inactive) and the cell number change was -0.0715%.
Turning to `COc1ccc(C(=O)CC2SC(N)=NC2=O)cc1` (configuration not stated), the “lipid storage change, negative = inhibition” value is 16.9% (inactive) and the cell number change stood at 30%.
With `O=C(c1ccccn1)N(CC1CCCO1)C1(C(=O)NC2CCCCC2)CCCCC1` (configuration not stated), the molecule was classed as inactive and the cell number change was -0.121%.
Consider `COc1ccc(CN2CCN(Cc3cccc(OC)c3)C(CCO)C2)cc1` (configuration not stated), for which the “lipid storage change, negative = inhibition” value is 15.7% (inactive) and the cell number change was found to be 0.486%.
As to `COc1ccc(Cc2nnc(SCC(=O)Nc3cc(Cl)ccc3C)[nH]c2=O)cc1`, the “lipid storage change, negative = inhibition” value was 19.4% (inactive) and the cell number change is -4.71%.
Turning to `O=C(N[C@H]1CC1c1ccccc1)c1ccc([N+](=O)[O-])cc1` (some centres not stated), the outcome was inactive and the cell number change was -1.22%.
Turning to `O=C(NNc1cccc(Cl)n1)Nc1ccc(Cl)cc1`, the “lipid storage change, negative = inhibition” value was 17.2% (inactive) and the cell number change was -10.7%.
For `CCCN(CCC)S(=O)(=O)c1nc2nc(C)cc(C)n2n1`, the “lipid storage change, negative = inhibition” value was -0.0183% (inactive) and the cell number change was 8.75%.
On to `COc1ccc(N(CC(=O)NC2CCCC2)C(=O)Cn2nnc(-c3ccc(F)cc3)n2)cc1`, for which the result was inactive and the cell number change turned out to be 7.89%.
As for `COC(CNC(=O)c1ccc2nc(-c3ccccc3)c(-c3ccccc3)nc2c1)OC`, the “lipid storage change, negative = inhibition” value was 0.217% (inactive) and the cell number change is -6.61%.
